Measured values taken from PubChem BioAssay (EPA / NIEHS).
Inconclusive results are not listed. The source made the active and inactive calls. The calls were made as follows, unless noted: active = hit-call score of the fitted dose curve at least 0.9, where 1 is the maximum; inactive = score below 0.9.

Tests used:
[1] = target: human CYP1A1, CYP1A1 (gene 1543) (UniProt P04798); test: NVS_ADME_hCYP1A1: NovaScreen (NVS) CYP450-related Enzyme Activity (ADME) Assay for human CYP1A1 (AID 2283100; active = hit-call score of the fitted dose curve at least 0.9, where 1 is the maximum)
Method in brief: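 Chemicals were first tested in duplicate at 10 uM, and those passing a 30% inhibition threshold were rerun as concentration series topping at 20 uM. Fluorescence read-out of recombinant enzyme turnover after 1 h, relative to acetonitrile.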

[2] = target: human CYP2B6, CYP2B6 (gene 1555) (UniProt P20813); test: NVS_ADME_hCYP2B6: NovaScreen (NVS) CYP450-related Enzyme Activity (ADME) Assay for human CYP2B6 (AID 2283101; active = hit-call score of the fitted dose curve at least 0.9, where 1 is the maximum)
Method in brief: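 Cell-free recombinant enzyme assay with a fluorogenic substrate; fluorescence intensity read 1 hour after dosing. Loss of signal relative to acetonitrile negative control indicates inhibition. Primary screen run in duplicate at 10 uM, actives then tested in concentration series.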

[3] = read-out: Monocyte Chemoattractant Protein-1 (MCP1), CCL2 (gene 6347); test: BSK_LPS_MCP1: BioMAP Diversity Plus: LPS Assay for Monocyte Chemoattractant Protein-1 (MCP1) Biomarker Activity (AID 2283081); conditions: primary human HUVEC with PBMC; actives raise or lower the signal;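 as to AC50: co-culture stimulated with LPS; secreted MCP-1 protein quantified by ELISA in culture supernatant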
Method in brief: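 Secreted MCP-1 read by ELISA at 24 h post-dosing in an LPS-activated co-culture of endothelial cells with peripheral blood mononuclear cells. Fits run in both directions, DMSO as baseline; parallel SRB staining tracks overt cytotoxicity.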

[4] = BSK_LPS_PGE2: BioMAP Diversity Plus: LPS Assay for Prostaglandin E2 (PGE2) Biomarker Activity (AID 2283082); conditions: primary human HUVEC with PBMC; actives raise or lower the signal;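 as to AC50: secreted prostaglandin E2 measured by ELISA in LPS-stimulated co-culture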
Method in brief: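 LPS-activated HUVEC/PBMC co-culture; cmpd dosed, 24 h; PGE2 by ELISA; bidirectional fit vs DMSO; SRB (0.1%, TCA-fixed, 560 nm) in parallel plates for overt cytotox.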

[5] = read-out: Macrophage colony-stimulating factor (MCSF), CSF1 (gene 1435); test: BSK_LPS_MCSF: BioMAP Diversity Plus: LPS Assay for Macrophage colony-stimulating factor (MCSF) Biomarker Activity (AID 2283083); conditions: primary human HUVEC with PBMC; actives raise or lower the signal
Method in brief: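 Bidirectional fitting against DMSO was applied to M-CSF levels read by ELISA at 24 h post-dose. The system pairs human umbilical vein endothelium with peripheral blood mononuclear cells; parallel SRB staining tracked cytotoxicity.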

[6] = read-out: Tissue Factor, F3 (gene 2152); test: BSK_LPS_TissueFactor: BioMAP Diversity Plus: LPS Assay for Tissue Factor Biomarker Activity (AID 2283084); conditions: primary human HUVEC with PBMC; actives raise or lower the signal
Method in brief: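 Compound was added to an endothelial cell/PBMC co-culture, and after 24 h tissue factor (CD142) was read by ELISA. Gain or loss of signal was fitted against a DMSO baseline, and parallel SRB staining (560 nm) tracked overt cytotoxicity.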

[7] = read-out: Tumor necrosis factor (Homo sapiens) (UniProt P01375); test: BSK_LPS_TNFa: BioMAP Diversity Plus: LPS Assay for Tumour Necrosis Factor alpha (TNFa) Biomarker Activity (AID 2283085); conditions: primary human HUVEC with PBMC; actives raise or lower the signal
Method in brief: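 Read-out is ELISA of TNFa in primary human endothelial cell–PBMC co-cultures at 24 h after compound. Activity in either direction was fitted against DMSO.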

[8] = read-out: Vascular cell adhesion molecule 1 (VCAM1), VCAM1 (gene 7412); test: BSK_LPS_VCAM1: BioMAP Diversity Plus: LPS Assay for Vascular cell adhesion molecule 1 (VCAM1) Biomarker Activity (AID 2283086); conditions: primary human HUVEC with PBMC; actives raise or lower the signal
Method in brief: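 HUVEC + PBMC co-culture, LPS system; compound 24 h; VCAM-1 by ELISA; bidirectional fit vs DMSO control; parallel SRB (0.1%, TCA-fixed, 560 nm) for cytotoxicity.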

CD38, CD38 (gene 952) = test: BSK_SAg_CD38: BioMAP Diversity Plus: SAg Assay for CD38 Biomarker Activity (AID 2283087); conditions: primary human HUVEC with PBMC; actives raise or lower the signal
Method in brief: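 Human HUVEC plus PBMC co-culture stimulated with superantigen; CD38 measured by ELISA 24 h after chemical dosing. Fluorescence read-out, bidirectional fit against DMSO; cytotoxicity tracked in parallel by SRB and Alamar Blue.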

CD40, CD40 (gene 958) = test: BSK_SAg_CD40: BioMAP Diversity Plus: SAg Assay for CD40 Biomarker Activity (AID 2283088); conditions: primary human HUVEC with PBMC; actives raise or lower the signal
Method in brief: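 CD40 is measured by fluorescence ELISA in an endothelial/PBMC primary human co-culture at 24 h post-dose. Fitting is bidirectional, DMSO baseline. Parallel SRB staining (560 nm) flags cytotoxicity.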

[9] = read-out: Monocyte Chemoattractant Protein-1 (MCP1), CCL2 (gene 6347); test: BSK_SAg_MCP1: BioMAP Diversity Plus: SAg Assay for Monocyte Chemoattractant Protein-1 (MCP1) Biomarker Activity (AID 2283090); conditions: primary human HUVEC with PBMC; actives raise or lower the signal
Method in brief: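 MCP-1 levels in the endothelial–PBMC SAg co-culture were quantified by ELISA at 24 h post-dosing; both increases and decreases versus DMSO scored. Cytotoxicity monitored by SRB total protein in parallel cultures.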

[10] = read-out: E-selectin (Homo sapiens) (UniProt P16581); test: BSK_SAg_Eselectin: BioMAP Diversity Plus: SAg Assay for Eselectin Biomarker Activity (AID 2283091); conditions: primary human HUVEC with PBMC; actives raise or lower the signal
Method in brief: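 Cell-surface E-selectin is read by ELISA at 24 h in the SAg co-culture of HUVEC and PBMC. Curves are fitted in both directions relative to DMSO. Parallel SRB total-protein staining tracks overt toxicity.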

[11] = BSK_SAg_PBMCCytotoxicity: PBMC Cytotoxicity Assessment in the BioMAP Diversity Plus: SAg Assay (AID 2283093); conditions: primary human HUVEC with PBMC;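 also: PBMC viability measured as Alamar Blue reduction fluorescence at 546/580 nm; fitted both ways against DMSO so a hit may be loss or gain of signal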;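 as to AC50: PBMC superantigen activated with SEB plus TSST-1 one hour after compound addition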
Method in brief: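 HUVEC/PBMC co-culture; PBMC exposed to chemical 1 h before SEB and TSST-1 activation (20 ng/mL each), incubated 90 h, then Alamar Blue 6 h, fluorescence 546/580 nm. Bidirectional fit versus DMSO baseline.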

[12] = read-out: Interleukin-8 (IL8), CXCL8 (gene 3576); test: BSK_SAg_IL8: BioMAP Diversity Plus: SAg Assay for Interleukin-8 (IL8) Biomarker Activity (AID 2283094); conditions: primary human HUVEC with PBMC; actives raise or lower the signal
Method in brief: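 ELISA read-out of IL-8 in a primary human vascular co-culture (umbilical vein endothelium plus PBMC), taken 24 h after compound addition. Values derive from bidirectional fits against DMSO negative controls.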

[13] = BSK_SAg_Proliferation: Cell Proliferation Assessment in the BioMAP Diversity Plus: SAg Assay (AID 2283095); conditions: primary human HUVEC with PBMC;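 also: relative cell number as total protein by SRB absorbance in sub-confluent culture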
Method in brief: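 Cells (endothelium plus PBMC, human primary) were dosed with chemical, cultured 96 h, fixed in 10% TCA and stained with 0.1% SRB. Absorbance at 560 nm gave relative protein, fitted bidirectionally relative to DMSO.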

[14] = BSK_SAg_SRB: Viability Assessment in the BioMAP Diversity Plus: SAg Assay (AID 2283096); conditions: primary human HUVEC with PBMC;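 also: cells read one day after compound addition; hits may be either gain or loss of signal compared with DMSO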
Method in brief: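 Human umbilical vein endothelial cells co-cultured with PBMC, read 24 h after compound dosing. Total protein measured by sulforhodamine B staining (0.1% SRB after 10% TCA fixation, absorbance 560 nm); bidirectional fit versus DMSO baseline.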

CD69, CD69 (gene 969) = test: BSK_SAg_CD69: BioMAP Diversity Plus: SAg Assay for CD69 Biomarker Activity (AID 2283089); conditions: primary human HUVEC with PBMC; actives raise or lower the signal;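 as to AC50: cell surface CD69 protein quantified by ELISA with fluorescence detection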
Method in brief: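 Primary human vascular co-culture (umbilical vein endothelium with peripheral blood mononuclear cells) exposed to test chemical for 24 h. CD69 levels quantified by fluorescence ELISA; DMSO served as negative control for bidirectional fitting.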

[15] = read-out: Monokine induced gamma interferon (MIG), CXCL9 (gene 4283); test: BSK_SAg_MIG: BioMAP Diversity Plus: SAg Assay for Monokine induced gamma interferon (MIG) Biomarker Activity (AID 2283092); conditions: primary human HUVEC with PBMC; actives raise or lower the signal
Method in brief: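 Endothelial cells and PBMC were co-cultured, exposed to test chemicals, and sampled 24 h later. MIG was measured by ELISA, and responses were fitted in both directions relative to DMSO.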

[16] = target: human CYP1A2, CYP1A2 (gene 1544) (UniProt P05177); test: NVS_ADME_hCYP1A2: NovaScreen (NVS) CYP450-related Enzyme Activity (ADME) Assay for human CYP1A2 (AID 2283102; active = hit-call score of the fitted dose curve at least 0.9, where 1 is the maximum;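 as to AC50: fluorescence from turnover of a fluorogenic substrate by recombinant insect-cell CYP1A2; potency for inhibition since loss of fluorescence marks reduced CYP1A2 activity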)
Method in brief: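 Enzyme activity of insect-cell-expressed human CYP1A2 measured by fluorescence 0.5 h after compound addition, relative to acetonitrile. Compounds first tested in duplicate at 10 uM, actives followed up in concentration series.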

[17] = target: human CYP19A1, CYP19A1 (gene 1588) (UniProt P11511); test: NVS_ADME_hCYP19A1: NovaScreen (NVS) CYP450-related Enzyme Activity (ADME) Assay for human CYP19A1 (AID 2283098; active = hit-call score of the fitted dose curve at least 0.9, where 1 is the maximum)
Method in brief: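 Recombinant enzyme in a cell-free format, read 0.5 h after dosing by fluorescence from a fluorogenic substrate. Loss of signal was fitted against acetonitrile as baseline. Primary screen in duplicate at 10 uM, actives then tested in concentration series.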

Measured: AC50

Tumor necrosis factor (Homo sapiens), sequence (P01375 whole entry, looked up): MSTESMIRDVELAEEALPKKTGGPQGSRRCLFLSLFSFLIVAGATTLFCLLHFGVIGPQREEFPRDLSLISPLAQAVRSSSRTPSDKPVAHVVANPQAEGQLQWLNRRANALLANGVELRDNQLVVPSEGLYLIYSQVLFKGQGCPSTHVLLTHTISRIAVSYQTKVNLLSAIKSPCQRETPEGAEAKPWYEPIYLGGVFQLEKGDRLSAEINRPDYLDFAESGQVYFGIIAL
human CYP1A1, CYP1A1 (gene 1543), sequence (P04798 whole entry, looked up): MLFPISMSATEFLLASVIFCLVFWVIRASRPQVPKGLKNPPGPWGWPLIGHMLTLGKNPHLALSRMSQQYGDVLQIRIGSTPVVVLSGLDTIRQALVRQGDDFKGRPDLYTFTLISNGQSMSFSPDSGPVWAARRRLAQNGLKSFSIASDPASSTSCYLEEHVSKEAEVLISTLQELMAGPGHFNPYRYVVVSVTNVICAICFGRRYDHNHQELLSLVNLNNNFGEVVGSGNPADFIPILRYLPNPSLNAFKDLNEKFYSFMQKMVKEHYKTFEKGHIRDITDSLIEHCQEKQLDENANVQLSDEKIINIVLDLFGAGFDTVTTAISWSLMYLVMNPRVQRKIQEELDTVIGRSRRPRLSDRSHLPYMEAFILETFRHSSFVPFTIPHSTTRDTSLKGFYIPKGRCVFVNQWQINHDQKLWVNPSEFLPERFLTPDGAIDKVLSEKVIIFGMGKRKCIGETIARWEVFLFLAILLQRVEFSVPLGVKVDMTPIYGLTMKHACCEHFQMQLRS
E-selectin (Homo sapiens), sequence (P16581 whole entry, looked up): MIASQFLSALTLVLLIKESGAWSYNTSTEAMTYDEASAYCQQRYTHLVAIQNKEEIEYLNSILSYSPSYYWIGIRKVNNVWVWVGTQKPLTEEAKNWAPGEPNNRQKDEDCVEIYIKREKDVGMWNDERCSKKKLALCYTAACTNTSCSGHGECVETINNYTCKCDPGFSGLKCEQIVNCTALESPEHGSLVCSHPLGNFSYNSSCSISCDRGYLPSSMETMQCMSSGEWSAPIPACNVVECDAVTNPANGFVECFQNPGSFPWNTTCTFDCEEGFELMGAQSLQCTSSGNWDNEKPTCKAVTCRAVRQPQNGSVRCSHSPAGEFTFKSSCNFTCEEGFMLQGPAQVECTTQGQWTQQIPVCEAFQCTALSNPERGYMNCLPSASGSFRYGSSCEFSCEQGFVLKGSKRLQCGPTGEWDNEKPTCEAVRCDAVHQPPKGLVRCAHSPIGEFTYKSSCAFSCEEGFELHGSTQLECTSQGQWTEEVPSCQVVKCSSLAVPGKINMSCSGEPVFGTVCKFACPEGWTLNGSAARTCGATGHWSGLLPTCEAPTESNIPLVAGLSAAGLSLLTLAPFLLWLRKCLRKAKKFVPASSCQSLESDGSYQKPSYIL
human CYP2B6, CYP2B6 (gene 1555), sequence (P20813 whole entry, looked up): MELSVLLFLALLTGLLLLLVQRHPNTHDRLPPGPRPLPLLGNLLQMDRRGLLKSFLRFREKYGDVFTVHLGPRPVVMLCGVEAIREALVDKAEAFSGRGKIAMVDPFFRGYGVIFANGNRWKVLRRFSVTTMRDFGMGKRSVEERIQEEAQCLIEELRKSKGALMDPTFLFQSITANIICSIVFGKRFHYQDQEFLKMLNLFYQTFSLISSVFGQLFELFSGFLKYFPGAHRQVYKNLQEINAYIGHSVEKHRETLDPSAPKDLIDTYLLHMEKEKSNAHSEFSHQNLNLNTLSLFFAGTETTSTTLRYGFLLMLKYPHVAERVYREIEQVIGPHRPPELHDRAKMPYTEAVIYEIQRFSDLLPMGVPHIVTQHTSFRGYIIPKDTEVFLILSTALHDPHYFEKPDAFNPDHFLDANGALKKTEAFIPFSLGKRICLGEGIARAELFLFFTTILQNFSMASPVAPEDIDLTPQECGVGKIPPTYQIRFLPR
human CYP1A2, CYP1A2 (gene 1544), sequence (P05177 whole entry, looked up): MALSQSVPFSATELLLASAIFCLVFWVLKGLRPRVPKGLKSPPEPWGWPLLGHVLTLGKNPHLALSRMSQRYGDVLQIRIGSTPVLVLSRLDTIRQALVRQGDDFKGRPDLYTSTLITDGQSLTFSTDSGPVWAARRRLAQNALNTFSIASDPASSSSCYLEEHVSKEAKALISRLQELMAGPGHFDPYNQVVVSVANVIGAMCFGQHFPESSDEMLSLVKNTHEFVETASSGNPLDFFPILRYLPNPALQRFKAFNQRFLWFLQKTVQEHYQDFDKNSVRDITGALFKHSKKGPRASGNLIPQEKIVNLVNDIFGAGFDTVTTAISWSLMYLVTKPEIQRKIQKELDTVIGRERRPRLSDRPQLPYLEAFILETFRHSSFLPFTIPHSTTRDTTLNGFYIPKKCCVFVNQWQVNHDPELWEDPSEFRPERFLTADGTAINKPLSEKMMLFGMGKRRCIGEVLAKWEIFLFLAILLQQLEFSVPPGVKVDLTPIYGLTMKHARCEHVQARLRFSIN
human CYP19A1, CYP19A1 (gene 1588), sequence (P11511 whole entry, looked up): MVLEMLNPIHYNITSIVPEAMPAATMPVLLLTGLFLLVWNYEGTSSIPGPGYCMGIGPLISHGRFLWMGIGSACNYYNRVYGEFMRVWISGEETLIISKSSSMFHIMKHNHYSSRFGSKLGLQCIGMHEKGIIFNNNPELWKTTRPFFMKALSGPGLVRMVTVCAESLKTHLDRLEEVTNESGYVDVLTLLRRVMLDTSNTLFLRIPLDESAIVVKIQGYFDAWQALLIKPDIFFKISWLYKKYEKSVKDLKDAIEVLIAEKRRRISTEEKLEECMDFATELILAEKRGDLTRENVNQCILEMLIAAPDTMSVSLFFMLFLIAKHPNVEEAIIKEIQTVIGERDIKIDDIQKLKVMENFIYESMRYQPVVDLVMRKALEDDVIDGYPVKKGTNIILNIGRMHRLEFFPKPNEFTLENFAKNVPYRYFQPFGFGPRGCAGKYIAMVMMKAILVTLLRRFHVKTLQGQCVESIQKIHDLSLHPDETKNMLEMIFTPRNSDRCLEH

O=[N+]([O-])C(Br)(CO)CO
active: [1] 12.7 µM

COP(=S)(OC)SCN1C(=O)c2ccccc2C1=O
active: [1] 3.41 µM | [2] 0.766 µM

CC(C)(C)OOC(C)(C)CCC(C)(C)OOC(C)(C)C
not listed: [1] | [2] | CD69, CD69 (gene 969) | [15] | [16] | [17]
inactive: all other assays above

Cc1cccc(N)c1N
active: [4] 20 µM | [5] 7.16 µM | [8] 14.3 µM | [16] 6.94 µM
not listed: [1] | [2] | [10] | [17]
inactive: all other assays above

CCCCCCCCOC(=O)c1ccc(C(=O)OCCCCCCCC)c(C(=O)OCCCCCCCC)c1
not listed: [1] | [2] | [10] | [15] | [16] | [17]
inactive: all other assays above

CCC(C)c1ccc(O)cc1 (stereo not drawn)
active: [4] 4.17 µM
not listed: [1] | [2] | [10] | [15] | [16] | [17]
inactive: all other assays above

CN(C)c1ccccc1
not listed: [1] | [2] | CD69, CD69 (gene 969) | [16] | [17]
inactive: all other assays above

O=C1CCCO1
not listed: [1] | [2] | [10] | [16] | [17]
inactive: all other assays above

Nc1ccc(Cc2ccc(N)cc2)cc1
active: [4] 8.34 µM | [2] 0.719 µM
not listed: [10] | [16] | [17]
inactive: all other assays above

Cc1ccc(N)cc1
not listed: [1] | [2] | CD69, CD69 (gene 969) | [16] | [17]
inactive: all other assays above

ClC1=C(Cl)C2(Cl)C3C(Cl)C=CC3C1(Cl)C2(Cl)Cl (stereo not drawn)
active: [3] 31.4 µM | [5] 29.5 µM | [6] 32.2 µM | [7] 33.5 µM | [8] 33.7 µM | CD38, CD38 (gene 952) 32.6 µM | CD40, CD40 (gene 958) 25.7 µM | [9] 31.6 µM | [10] 31.1 µM | [15] 36.8 µM | [11] 13 µM | [12] 27.9 µM | [13] 10.9 µM | [14] 31.7 µM
inactive: [4]

O=C(O)C1C2CCC(O2)C1C(=O)O (stereo not drawn)
active: [7] 6.16 µM | [13] 18.6 µM | [14] 25.6 µM
not listed: [1] | [2] | CD69, CD69 (gene 969) | [16] | [17]
inactive: all other assays above

Clc1ccc(C(c2ccc(Cl)cc2)C(Cl)Cl)cc1
active: [3] 35.2 µM | [4] 28.5 µM | [5] 25.6 µM | [6] 37.8 µM | [7] 31.7 µM | [8] 30.5 µM | CD38, CD38 (gene 952) 29.3 µM | CD40, CD40 (gene 958) 26.2 µM | CD69, CD69 (gene 969) 29.9 µM | [9] 34.2 µM | [11] 14.3 µM | [12] 29 µM | [13] 11.4 µM | [14] 29.5 µM

OCCCBr
not listed: [1] | [2] | [10] | [16] | [17]
inactive: all other assays above

CCCCC(CC)COC(=O)c1ccc(C(=O)OCC(CC)CCCC)c(C(=O)OCC(CC)CCCC)c1 (stereo not drawn)
not listed: [1] | [2] | [10] | [15] | [16] | [17]
inactive: all other assays above

Clc1ccccc1Cl
not listed: [1] | [2] | [10] | [15] | [16]
inactive: all other assays above

O=C(Nc1ccccc1)c1ccccc1I
not listed: [2] | CD69, CD69 (gene 969) | [17]
inactive: all other assays above
